Screens: PubChem, National Center for Advancing Translational Sciences (NCATS)
FUS suppressor: rescues growth of FUS-expressing yeast; AID 1347120; 0.24% of 390,000 active; Potency, µM (titrated, usually from 76.6 µM), usual class: activators; S. cerevisiae FUS-expressing, growth rescue, OD600, 24 h; note: nearly all actives have a fitted effect of over 55% in size
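Galactose (2%) drives FUS expression in yeast precultured in raffinose; seeding density OD 0.005. Test compounds incubated 24hr at 30C and 99% humidity before absorbance at 600 nm was measured.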
Abeta rescue: A-beta toxicity reversal in yeast; yeast expressing A-beta42, growth rescue, OD600, 48 h; response scale: 0% DMSO, 100% iron-clioquinol control; AID 1347071; 0.063% of 410,000 active; Potency, µM (titrated, usually from 46.1 µM), actives largely listed as activators; note: nearly all actives have a fitted effect of over 55% in size
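Yeast A-beta toxicity model in growth medium with pinned compounds, 48 h at 30 C; growth read as absorbance at 600 nm. Normalized to FeCl3/clioquinol equimolar mix (positive) and DMSO (negative).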
TDP43 rescue: TDP-43 toxicity inhibition in yeast; 1.8% of 410,000 active; Potency, µM (series often up to 46.1 µM), usual class: activators; TDP-43 expressing yeast growth rescue, BacTiter-Glo, 24 h; AID 652104; note: nearly all actives have a fitted effect of over 50% in size
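Yeast expressing TDP-43 (pregrown in raffinose, seeded at OD600=0.02 in galactose medium) exposed to compounds 24 hr at 30 deg C. Growth read by BacTiter-Glo luminescence; rescue of toxicity appears as increased signal.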
aSyn yeast inh: alpha-synuclein toxicity inhibition in yeast; Yeast expressing alpha-synuclein, growth rescue, BacTiter-Glo, 24 h; Potency, µM (doses to about 46.1 µM), usual class: activators; 0.14% of 370,000 active; AID 652106; note: nearly all actives have a fitted effect of over 65% in size
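Galactose-induced alpha-syn yeast (OD600=0.02, raffinose-pregrown) + pinned cpd, 24 hr, 30 deg C; growth by BacTiter-Glo luminescence. Growth restoration scores as activation.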
Hits are given with their value; ! = not active in a repeat; [ ] = dose if it differs, or a comment. In the library only some 2.1% were active in any assay of this set; here they are far more common. Calls come from the whole dose curve; as a rule, active = well fitted curve in the direction sought with a large enough effect; inconclusive = small, poorly fitted or top-dose-only effect, or another doubt; inactive = no such curve, though single readings can be large; an effect the other way counts as inactive or inconclusive.

How did C=Cc1ccc(CC2(C)C(=O)Nc3c(Cl)cccc32)cc1 (stereo not given) do in these assays?
FUS suppressor: inactive; Abeta rescue: inactive; TDP43 rescue: inactive; aSyn yeast inh: 10µM

What do the screens show for `COc1cccc(/C=C2\CCC(C3CCCC3)C2=O)c1OC` (stereo not given)?
FUS suppressor: 7.9µM; Abeta rescue: inactive; TDP43 rescue: inconclusive; aSyn yeast inh: inactive

How did CC(=O)Nc1nonc1-c1nc2ccccc2n1Cc1ccccc1Br do in these assays?
FUS suppressor: inactive; Abeta rescue: inactive; TDP43 rescue: inactive

How did COc1cccc(C2CC(c3c(-c4ccccc4)c4cc(Cl)ccc4[nH]c3=O)=NN2S(C)(=O)=O)c1OC (stereo not given) do in these assays?
FUS suppressor: 35µM; Abeta rescue: inactive; TDP43 rescue: inactive; aSyn yeast inh: inactive

How did COc1ccc(-c2nc3ccc(Br)cn3c2Cc2cccc(F)c2)cc1OC do in these assays?
FUS suppressor: inactive; Abeta rescue: inactive; TDP43 rescue: 14.1µM; aSyn yeast inh: inactive

What do the screens show for `OCc1cn(-c2ccccc2)nc1-c1cc2ccccc2o1`?
FUS suppressor: inactive; Abeta rescue: inactive; TDP43 rescue: 15.8µM; aSyn yeast inh: inactive

What do the screens show for `Cc1ccc(Sc2c([N+](=O)[O-])c(=O)n(C)c3ccccc23)cc1`?
FUS suppressor: inactive; Abeta rescue: inactive; TDP43 rescue: inactive; aSyn yeast inh: inactive

Results for Cc1ccc(Cc2c(-c3ccc(Cl)cc3)nc3ccc(Cl)cn23)cc1 ?
FUS suppressor: inactive; Abeta rescue: inactive; TDP43 rescue: 35µM; aSyn yeast inh: inactive

What do the screens show for `CCOC(=O)c1[nH]c2c(c1Cc1ccccc1OC)C(=O)CC(c1ccc(OCC)cc1)C2` (stereo not given)?
FUS suppressor: inactive; Abeta rescue: inactive; TDP43 rescue: inactive

What do the screens show for `O=c1oc2cc(O)ccc2cc1-c1ccccc1`?
FUS suppressor: inactive; TDP43 rescue: 16µM; aSyn yeast inh: inactive

What do the screens show for `CCCCCCSc1cc(-c2nc3cc(C)ccn3c2NCCCC)ccc1OC`?
FUS suppressor: 28µM!; Abeta rescue: inactive; TDP43 rescue: inactive; aSyn yeast inh: inactive

How did Cc1ccc(C(c2nnnn2Cc2ccccc2)N2CCN(Cc3ccncc3)CC2)cc1 (stereo not given) do in these assays?
aSyn yeast inh: inactive

Results for COCCNC(=O)c1cc2sccc2n1C ?
FUS suppressor: inactive; Abeta rescue: inactive; TDP43 rescue: inactive; aSyn yeast inh: inactive

How did CC(=O)c1sc(N/N=C\c2cccc(Br)c2)nc1C do in these assays?
FUS suppressor: inconclusive; Abeta rescue: inactive; TDP43 rescue: 17.8µM; aSyn yeast inh: inactive

How did CCOc1ccc(NC(=O)N2CCN(S(=O)(=O)c3ccc4c(ccn4C)c3)CC2)cc1 do in these assays?
FUS suppressor: 40µM; Abeta rescue: inactive; TDP43 rescue: inactive; aSyn yeast inh: inactive

What do the screens show for `Cc1ccc2c(c1)c1c(n2CC(O)Cn2c(C)nc3ccccc32)C(=O)CCC1` (stereo not given)?
FUS suppressor: inactive; Abeta rescue: inactive; TDP43 rescue: inactive; aSyn yeast inh: inactive

What do the screens show for `Nc1ncnc2c1ncn2COC(CO)CO`?
aSyn yeast inh: inactive

What do the screens show for `CC(=O)Oc1ccccc1-c1nc(/C=C/c2ccccc2)no1`?
FUS suppressor: inactive; Abeta rescue: inactive; TDP43 rescue: 18µM; aSyn yeast inh: inactive

Results for Cc1ccc2ccc(C(Nc3ccccc3)c3ccc(C(C)C)cc3)c(O)c2n1 (stereo not given) ?
FUS suppressor: inactive; Abeta rescue: inconclusive; TDP43 rescue: inconclusive; aSyn yeast inh: 11µM

What do the screens show for `COC(=O)[C@@]12CCCCC3=C1N(CCC3)C(=O)[C@H]2CC(=O)NCCc1ccccc1OC`?
FUS suppressor: inactive

How did Clc1ccccc1OCc1nnc(-c2ccccc2Br)o1 do in these assays?
FUS suppressor: inactive; Abeta rescue: inactive; TDP43 rescue: inactive; aSyn yeast inh: inactive

Results for COC(=O)c1ccc(COC(=O)c2ccccc2OC)cc1 ?
FUS suppressor: inactive; Abeta rescue: inactive; TDP43 rescue: inactive; aSyn yeast inh: inactive

How did CCN(CC)C(=O)[C@H]1C[C@H](CC(=O)NCc2ccco2)C(=O)N2CCc3c([nH]c4ccc(Cl)cc34)[C@]12C do in these assays?
FUS suppressor: inactive; Abeta rescue: inactive; TDP43 rescue: inactive; aSyn yeast inh: inactive

What do the screens show for `O=C(NCc1ccccc1)Nc1ccccc1C(=O)N1CCCC1`?
FUS suppressor: inactive

Results for Cc1oc(-c2ccccc2Cl)nc1CSCC(=O)N1CCCC1 ?
FUS suppressor: inactive; Abeta rescue: inactive; TDP43 rescue: 13µM; aSyn yeast inh: inactive

What do the screens show for `C=CCN1c2ccccc2C(=O)C(C)S1(=O)=O` (stereo not given)?
FUS suppressor: inactive; Abeta rescue: inactive; TDP43 rescue: inactive; aSyn yeast inh: inactive

Results for COc1cc(C)c(S(=O)(=O)N2CCCC2)cc1C ?
FUS suppressor: inactive; Abeta rescue: inconclusive; TDP43 rescue: inactive; aSyn yeast inh: 14µM

How did CCOC(=O)N1CCN(c2nc(C)c3c(n2)CC(C)CC3=O)CC1 (stereo not given) do in these assays?
FUS suppressor: inactive; Abeta rescue: inactive; TDP43 rescue: 20µM; aSyn yeast inh: inactive

How did O=C(c1ccc2nc(N3CCOCC3)sc2c1)N1CCN(C(=O)c2ccco2)CC1 do in these assays?
FUS suppressor: inactive; Abeta rescue: inactive; TDP43 rescue: inactive; aSyn yeast inh: inactive

How did CCCC(=O)N1CCC[C@]2(CC[C@H](CCC(=O)OCC)O2)C1 do in these assays?
FUS suppressor: inactive

How did CC(=O)CC[C@@H]1CC[C@]2(CCCN(C(=O)C3CCCCC3)C2)O1 do in these assays?
FUS suppressor: inactive

Results for Cn1nc(-c2ccc(F)cc2)nc2c(=O)n(C)c(=O)nc1-2 ?
aSyn yeast inh: inactive

What do the screens show for `COc1ccc([C@H]2CC(=O)C=C(c3cc(C)ccc3F)C2)cc1`?
FUS suppressor: inconclusive; Abeta rescue: inconclusive; TDP43 rescue: 20µM; aSyn yeast inh: inconclusive

How did COc1ccccc1NC(=O)C1=C(C)Nc2ncnn2C1c1cccn1C (stereo not given) do in these assays?
FUS suppressor: inactive; Abeta rescue: inactive; TDP43 rescue: inactive; aSyn yeast inh: inactive

How did CCOc1ccc(C(=O)Nc2ccc(C(=O)OCc3cc(=O)n4nc(CC)sc4n3)cc2)cc1 do in these assays?
FUS suppressor: inactive; Abeta rescue: inactive; TDP43 rescue: inactive
